# Bioassay records (PubChem BioAssay)
# BoNT A protease – inhibitors of Botulinum neurotoxin A light chain protease; AID 588499; inhibition, % at 10 µM; hit rate 0.17% among 360,000; multiplex microsphere protease substrate cleavage, flow cytometry; further: plate controls were buffer without enzyme for full effect and enzyme alone for no effect
# Anthrax LF inh2 – blocks Bacillus anthracis lethal factor protease | hit rate 0.12% among 360,000 | inhibition, % at 10 µM | multiplex microsphere protease cleavage assay, LF | AID 588501; further: plate controls were buffer without enzyme for full effect and enzyme alone for no effect
# MazEF act – activators of E. coli MazEF toxin-antitoxin RNase; P0AE70; activation, % at 20 µM; AID 504720; FAM/BHQ RNA-DNA oligo cleavage fluorescence, 5 h; hit rate 0.32% among 350,000; in the data active means activation above about 50%
# BoNT-F LC inh – blocks Botulinum neurotoxin F light chain protease | Multiplex microsphere protease cleavage assay, flow cytometry | inhibition, % at 10 µM | hit rate 0.22% among 360,000; in the data active means inhibition above about 35%, passing the limit was not always enough; inconclusive means no clear call, values can overlap the other calls; further: plate controls were buffer without enzyme for full effect and enzyme alone for no effect
# Autofluor counter – counter-screen for toxin protease inhibitors: compound fluorescence; compound autofluorescence counterscreen, microsphere flow cytometry; active compounds read high; fluorescence intensity (no concentration beside the values); hit rate 3.1% among 360,000; AID 624483; in the data active means fluorescence intensity above about 16000; inconclusive means no clear call, values can overlap the other calls
# Active calls of the source: *; ? = inconclusive; / = no result given. A selection: hits, their analogues and other compounds. The true share with any hit is near 3.7%. Unless noted, no stated cut-off is given here; in the data, active means inhibition above about 30%; inconclusive means no clear call, values can overlap the other calls; inactive means below that.
SMILES,BoNT A protease,Anthrax LF inh2,MazEF act,BoNT-F LC inh,Autofluor counter
O=C(CSc1nc(-c2ccccc2)c(-c2ccccc2)[nH]1)NCc1ccco1,0,-3,-13,-2,23502*
O=C1c2c(Cl)c(Cl)c(Cl)c(Cl)c2C(=O)N1c1nccs1,0,1,8,-2,3726
Clc1cccc(CN2CCN(c3ncccn3)CC2)c1Cl,0,-2,0,?,3827
O=C(c1ccc(N2CCOCC2)c([N+](=O)[O-])c1)N1CCCCC1,-1,-5,1,0,5970
CCC(=O)Nc1ccc2c(c1)nc1n2CCSC1,/,/,0,/,/
O=C(c1cc(-c2cccs2)nn1-c1ccccc1)N1CCN(S(=O)(=O)c2ccccc2)CC1,-2,1,-14,0,6621
COc1ccccc1C#Cc1cnc2c(c1)C(=O)N([C@H](C)CO)C[C@H](C)[C@@H](CN(C)S(=O)(=O)c1cn(C)cn1)O2,0,-5,2,-4,2984
CCOC(=O)CSc1nnc(-c2nnc(SCC(=O)OCC)n2CC)n1CC,11,5,1,14,16806*
CC(=O)NC12CC3CC(CC(CC(=O)O)(C3)C1)C2,3,1,-8,5,21352*
COc1ccc(CCNC(=O)CC2Nc3ccccc3NC2=O)cc1 (centres undefined),0,-13,7,-8,6877
COc1ccc2nc(C)cc(N3CCN(S(=O)(=O)c4ccccc4F)CC3)c2c1,1,-6,5,3,6586
COc1ccc(C2N=C(Nc3ccc(C)cc3)Nc3nc(C)cc(=O)n32)cc1 (centres undefined),-1,-2,4,2,3770
COC(=O)c1ccc2c(=O)n(NC(=O)C(c3ccccc3)c3ccccc3)c(=S)[nH]c2c1,?,2,-6,-2,16293*
O=C1c2ccc3c4c(ccc(c24)C(=O)N1NC(=O)C(F)(F)F)CC3,2,1,-6,22,8744
Cc1c(C(=O)NCc2cccnc2)oc2ccccc12,-1,-1,3,-3,23977*
CC(C)c1ccc(CN(C(=O)c2cc3ccccc3oc2=O)C2CCS(=O)(=O)C2)cc1 (centres undefined),?,-12,-1,5,21498*
Cc1ccccc1-c1nc(S(=O)(=O)c2ccc(Br)cc2)c(NCc2cccnc2)o1,1,-3,-11,0,20211*
COCCOC(=O)c1c(C)n(C)c2ccc(OC(=O)c3cccs3)cc12,-2,-2,5,-5,16814*
Cc1ccccc1-n1c(O)c(C=Nc2ccc3c(c2)OCO3)c(=O)[nH]c1=O,?,-2,2,1,22656*
Cn1c(SCC(=O)N2CCN(c3ccccc3)CC2)nnc1-c1ccncc1,0,5,10,6,3570
Cc1cc(C(=O)COC(=O)c2ccc(Cl)c(S(N)(=O)=O)c2)c(C)n1C1CC1,/,/,1,/,/
CCc1nc2ccc(C(=O)Nc3ccc(NC(C)=O)cc3)cn2c1N(C)CCCc1ccccc1,0,-11,/,-5,3883
CC1=C(C(=O)N(C(C)C)C(C)C)CC(CC(=O)NC2CCCCC2)C(=O)N1CCCN1CCCC1=O (centres undefined),1,-11,/,10,6105
CN1CCN(C(=O)OC2CC3CC2[C@H]2CCCCN2C3=O)CC1 (some centres undefined),0,1,/,-3,5340
CCN(CC)C(=O)C1=C(C)NC(=O)NC1c1c(F)cccc1Cl (centres undefined),-1,-4,5,-7,16958*
SMILES,BoNT A protease,Anthrax LF inh2,MazEF act,BoNT-F LC inh,Autofluor counter
C=CCn1c(SCC(=O)C(C)(C)C)nnc1-c1ccccn1,0,-2,-2,0,20695*
C=CCn1c(O)c(C(CC)=NCCN2CCOCC2)c(=O)[nH]c1=O,5,-2,-4,10,19747*
FC(F)(F)c1cccc(N2CCN(Cc3cccnc3)CC2)c1,1,-1,5,4,16207*
CC(C)Cc1cc(C(=O)O)c2ccccc2n1,-9,-3,0,-12,18252*
CC1=Nc2cc(Cl)ccc2Oc2ccccc21,-1,-2,10,3,4419
N#Cc1cccc(NC(=O)CCN2C(=O)C3CCCCC3C2=O)c1 (centres undefined),-1,-8,4,2,3934
O=c1c2c(c(-c3ccccc3)nn1Cc1ccccc1)CCCC2,-3,25,1,3,3050
COc1ccc(CCN(C)C(=O)CSc2nccn2C)cc1OC,?,-1,0,2,19523*
COc1nc(C)cc(C)c1S(=O)(=O)c1ccccc1C,0,-7,0,?,4615
CCCNC(=O)CN1C(=O)c2ccccc2Sc2ncccc21,2,30*,1,-1,3990
CCOc1ccc(C2=Nn3c(nnc3-c3ccc(OC)cc3)SC2)cc1,5,-12,11,7,17851*
Cc1ccc2c(c1)N(CC(=O)NCCc1c[nH]c3ccccc13)C(=O)CO2,-2,-3,1,-2,23441*
O=C(OCC(=O)N1CCN(c2ccccc2)CC1)c1ccncc1,-1,0,4,-14,3932
Cc1ccc(C(=O)NCC(=O)OCc2nc3ccsc3c(=O)[nH]2)cc1C,-1,-6,5,2,2847
CC(C)(C)c1ccc(-c2nc(C#N)c(NCc3cccnc3)o2)cc1,-3,-3,1,-8,17505*
Cc1cnc(C(=O)OCC(=O)NC23CC4CC(CC(C4)C2)C3)cn1,1,1,1,0,20090*
Cc1ccc(S(=O)(=O)NC2(C(F)(F)F)C(=O)Nc3c2c(=O)n(C)c(=O)n3C)cc1 (centres undefined),0,-7,7,2,7134
COCCn1c(SCC(=O)NCCc2ccccc2)nnc1-c1ccco1,-3,-1,-3,-3,17231*
CC(=O)OCC(=O)C12OC(C)(C)OC1CC1C3CC=C4CC(O)CCC4(C)C3CCC12C (centres undefined),0,4,0,-3,3826
Cn1c(=O)c2c(-c3ccccc3)n(-c3cc(Cl)c([N+](=O)[O-])cc3O)cc2n(C)c1=O,-18,-20,/,-127,21612*
O=C(NCc1cccs1)c1csc([C@@H]2C[C@H](O)[C@@H](CO)O2)n1,0,-7,/,-1,3912
COC(=O)c1cc(NC(=O)C2COc3ccccc3O2)ccc1Cl (centres undefined),2,-1,5,2,21646*
O=C1CCCC/C1=C/Nc1ccc2c(c1)OCO2,1,0,2,-2,16302*
CCOC(=O)N1CCN(C(=O)C[C@@H]2C[C@@]3(C(=O)OC)CCCCC=C3N(Cc3ccc(Cl)cc3Cl)C2=O)CC1,0,-5,/,-4,5781
Cc1c(C(=O)N2CCC3(CC2)OCCO3)oc2ccccc12,4,5,-2,6,18025*
Cn1c2ccc(F)cc2c2ncn(Cc3ccco3)c(=O)c21,-2,-2,2,-7,23973*
